# Source: PubChem BioAssay (EPA / NIEHS)
# Active and inactive are the calls of the source. The calls were made as follows: active = hit-call score of the fitted dose curve at least 0.9, where 1 is the maximum; inactive = score below 0.9.
# Read-out: Interferon-gamma inducible Protein 10 (IP10), CXCL10 (gene 3627)
# Assay: BSK_KF3CT_IP10: BioMAP Diversity Plus: KF3CT Assay for Interferon-gamma inducible Protein 10 (IP10) Biomarker Activity (AID 2283068)
# Details: primary human keratinocytes with fibroblasts; actives raise or lower the signal
# Description: BSK_KF3CT is a cell-based, multiplexed-readout assay that uses keratinocytes and foreskin fibroblasts, a human skin primary cell co-culture, with measurements taken at 24 hours after chemical dosing in a 96-well plate.BSK_KF3CT_IP10 is an assay component measured in the BSK_KF3CT assay. It measures IP-10 antibody related to regulation of gene expression using ELISA technology.Data from the assay component BSK_KF3CT_IP10 was analyzed into 1 assay endpoint. This assay endpoint, BSK_KF3CT_IP10, was analyzed with bidirectional fitting relative to DMSO as the negative control and baseline of activity. Using a type of binding reporter, gain or loss-of-signal activity can be used to understand changes in the signaling as they relate to the gene CXCL10. Furthermore, this assay endpoint can be referred to as a primary readout, because this assay has produced multiple assay endpoints where this one serves a signaling function. To generalize the intended target to other relatable targets, this assay endpoint is annotated to the cytokine intended target family, where the subfamily is chemotactic factor.
# The levels of cell surface (or secreted, indicated by the prefix "s") biomarker endpoints were measured by ELISA. Overt cytotoxicity to cells in confluent adherent cultures (all systems other than the BT system) was assessed by measuring total protein levels using sulforhodamine B (SRB) staining in parallel cultures at the time of biomarker measurements, indicated as SRB endpoints. For proliferation assays for adherent cell types, individual cell types are cultured at sub-confluence and relative cell numbers quantified by SRB staining at time points optimized for each system (48 h: 3C and CASM3C systems; 72 h: BT and HDF3CGF systems; 96 h: SAg system). SRB was performed by staining cells with 0.1% SRB after fixation with 10% TCA and reading wells at 560 nm.Viability and proliferation of PBMC (T cells) was quantified by Alamar Blue reduction for the SAg and BT systems. For PBMC viability (referred to as PBMC Cytotoxicity within the assay endpoint names), cells were plated (75,000/well in a 96-well plate) and then chemical samples added for 1 h before addition of activators, SEB and TSST-1 (20 ng/mL final concentration each). Cells were incubated for 90 h. Then, Alamar Blue (20 uL/well) (Invitrogen, Cat DAL1100) was added for 6 h, and the plates were read with a fluorescence microplate reader at 546/580 nm (excitation/emission). For PBMC proliferation, cells were plated and activated as above but incubated for only 16 h prior to addition of Alamar Blue. Plates were read after 6 h.
SMILES,outcome,AC50
c1ccc(C2CO2)cc1 (stereo not given),inactive,
COc1cc(C=O)cc2c1[C@H](COC(N)=O)[C@]1(OC(C)=O)ON2C[C@H]2[C@@H]1N2C(C)=O,,13 µM (active)
Cc1cccc(N)c1N,inactive,
O=C(Nc1ccccc1)c1ccccc1I,inactive,
C1=Cc2cccc3cccc1c23,inactive,
Oc1ccccc1Cl,inactive,
O=C(Oc1ccc(Br)cc1)N1CCN2CCC1CC2,inactive,
CN(C)c1ccc(C(=O)c2ccc(N(C)C)cc2)cc1,inactive,
CCN(CC)N=O,inactive,
[Cl-].[Cl-].[Hg+2],,12.8 µM (active)
Oc1ccc2ccc3cccc4ccc1c2c34,,26.7 µM (active)
CCCCOC(=O)c1ccccc1C(=O)OCc1ccccc1,inactive,
CC(C)(O)c1cnn2c(-c3ccc(F)c(-c4c(F)cccc4C#N)c3)cnc2n1,,23.2 µM (active)
COC(=O)Nc1nc2ccccc2[nH]1,inactive,
N#CC(Br)Br,inactive,
CC(O)CCO (stereo not given),inactive,
[O-][Cl+]O,inactive,
Nc1ccc(Cl)cc1N,inactive,
Cc1ccc(N=C=O)cc1N=C=O,inactive,
Nc1ccc(Cc2ccc(N)cc2)cc1,inactive,

SMILES,outcome,AC50
CCCCCCCCn1sccc1=O,,8.03 µM (active)
COP(=S)(OC)SCN1C(=O)c2ccccc2C1=O,inactive,
c1ccc2c(c1)-c1cccc3cccc-2c13,inactive,
Brc1ccc(Oc2ccccc2)cc1,inactive,
CCN(CC)CCO,inactive,
CC(C)(C)OOC(C)(C)CCC(C)(C)OOC(C)(C)C,inactive,
CCCCCOC(=O)c1ccccc1C(=O)OCCCCC,inactive,
CCCSC(=O)N(CCC)CCC,inactive,
CCCCCCCCCCCCCN1CC(C)OC(C)C1 (stereo not given),inactive,
Clc1ccc(C(c2ccc(Cl)cc2)C(Cl)Cl)cc1,,13.9 µM (active)
COC(=O)c1ccccc1N,inactive,
Clc1ccc(Cl)c(Cl)c1,inactive,
CCC[CH2][Sn]([Cl])([CH2]CCC)[CH2]CCC,,0.342 µM (active)
Cc1ccc(N)cc1,inactive,
OCCCBr,inactive,
CN(C)c1ccccc1,inactive,
c1ccc(N=Nc2ccccc2)cc1,inactive,
C[C@]12C=CC3=C4CCC(=O)C=C4CC[C@H]3[C@@H]1CC[C@@H]2O,inactive,
ClC1=C(Cl)[C@]2(Cl)[C@H]3[C@H]([C@@H]4C=C[C@H]3C4)[C@@]1(Cl)C2(Cl)Cl,,14.5 µM (active)
ClCCOCCCl,inactive,
